In PubChem BioAssay (NCI):
Compounds without any hit were thinned out: in the full panel of roughly 83,000, 20% have a hit.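 Note: values are percent growth. 100 is the growth of untreated cells, values between 100 and 0 indicate rising inhibition; between -100 and 0 indicates cell death.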 A number with no mark means an inactive call. Calls of active or inactive are those of the source. The calls were made as follows: active = growth percent below 10; inactive = the rest.

How the values were obtained:
Assay in all cases: NCI-60 one-dose screen, 48 h (100 = growth as untreated, 0 = no growth, -100 = all killed)
Settings in all cases: 10 µM unless noted
[1] = test system: NCI-H23 lung
[2] = test system: NCI-H226 lung
[3] = test system: NCI-H322M lung
[4] = test system: HOP-62 NSCLC
[5] = test system: NCI-H460 lung
[6] = test system: NCI-H522 lung
[7] = test system: A549/ATCC NSCLC
[8] = test system: 786-0 renal
[9] = test system: COLO 205 colon
[10] = test system: DU-145 prostate
[11] = test system: K-562 leukemia
[12] = test system: MALME-3M melanoma
[13] = test system: MDA-MB-231 breast
[14] = test system: RXF 393 renal
[15] = test system: SF-268 CNS
[16] = test system: SF-539 CNS
[17] = test system: UACC-257 melanoma
[18] = test system: M14 melanoma
[19] = test system: HCT-15 colon
[20] = test system: SF-295 CNS

CC(C)(C)c1cc(O)c(O)c(C(C)(C)C)c1
growth [1]: 48.4%
growth [2]: 75.6%
growth [3]: 63.5%
growth [4]: 64.7%
growth [5]: 14.7%
growth [6]: 0.232% (active)
growth [7]: 20.9%
growth [8]: 52.2%
growth [9]: 64.9%
growth [10]: 68.7%
growth [11]: 3.38% (active)
growth [12]: 67%
growth [13]: 61.1%
growth [14]: 65%
growth [15]: 53.2%
growth [16]: 40.6%
growth [17]: 80.5%
growth [18]: 51.9%
growth [19]: 26.7%

Cc1cc(C(C)(C)C)cc(C)c1CC1=NCCN1
growth [1]: 99%
growth [2]: 89.2%
growth [3]: 102%
growth [4]: 109%
growth [5]: 118%
growth [6]: 106%
growth [7]: 104%
growth [8]: 96.9%
growth [9]: 92.6%
growth [10]: 107%
growth [11]: 90.4%
growth [12]: 99.2%
growth [13]: 109%
growth [14]: 107%
growth [15]: 100%
growth [20]: 96.3%
growth [17]: 106%
growth [18]: 107%
growth [19]: 102%

Nc1ccc2c3c(cccc13)-c1ccccc1-2
growth [1]: 97.7%
growth [2]: 55.5%
growth [3]: 75.1%
growth [4]: 100%
growth [5]: 99.1%
growth [6]: 68.5%
growth [7]: 85.1%
growth [8]: 68.4%
growth [9]: 96.5%
growth [10]: 109%
growth [11]: 84.4%
growth [12]: 98.4%
growth [13]: 76.5%
growth [14]: 93%
growth [15]: 78.4%
growth [20]: 102%
growth [17]: 104%
growth [18]: 90.2%
growth [19]: 86.1%

COc1cc2c(cc1OCCCOc1ccc(-c3cc4ccccc4c4ccccc34)cc1)N=C[C@@H]1CCCN1C2=O
growth [1]: -39.3% (active)
growth [2]: -78.7% (active)
growth [3]: -69.4% (active)
growth [4]: -45% (active)
growth [5]: -45.2% (active)
growth [6]: -43.9% (active)
growth [7]: -17.4% (active)
growth [8]: -79.9% (active)
growth [9]: -0.637% (active)
growth [10]: -35.6% (active)
growth [11]: 10.5%
growth [12]: -57.9% (active)
growth [13]: -71.2% (active)
growth [14]: -49.6% (active)
growth [15]: -61.2% (active)
growth [20]: -64.6% (active)
growth [16]: -57.6% (active)
growth [18]: -34.2% (active)
growth [19]: -64% (active)

CCC(C)CC(C)C(=O)c1c(O)ccn(O)c1=O (stereo unspecified)
growth [1]: 25.2%
growth [2]: 95.8%
growth [3]: 52.5%
growth [4]: 24%
growth [5]: 23.7%
growth [6]: 33.2%
growth [7]: 22.6%
growth [8]: 70%
growth [9]: 108%
growth [10]: 42.7%
growth [11]: 18.2%
growth [12]: 42.1%
growth [13]: 45.3%
growth [14]: 35.4%
growth [15]: 26.4%
growth [16]: 5.81% (active)
growth [17]: 27.1%
growth [18]: 15.5%
growth [19]: 25.3%

O=C1/C(=N/O)CCc2ccccc21
growth [1]: 98.1%
growth [2]: 101%
growth [3]: 102%
growth [4]: 91.5%
growth [5]: 92.6%
growth [6]: 94%
growth [7]: 103%
growth [8]: 111%
growth [9]: 100%
growth [10]: 100%
growth [11]: 19.4%
growth [12]: 91.7%
growth [13]: 79.7%
growth [14]: 96.7%
growth [15]: 91%
growth [16]: 88.5%
growth [17]: 90.7%
growth [18]: 104%
growth [19]: 102%

Nc1nc(SCc2ccccc2Cl)c(-c2ccccc2)c(SCc2ccccc2Cl)n1
growth [1]: 83.2%
growth [2]: 105%
growth [3]: 107%
growth [4]: 87.9%
growth [5]: 85.6%
growth [6]: 79.3%
growth [7]: 79.3%
growth [8]: 104%
growth [9]: 95%
growth [10]: 98.2%
growth [11]: 85.3%
growth [12]: 110%
growth [13]: 109%
growth [14]: 115%
growth [15]: 105%
growth [16]: 114%
growth [17]: 92.4%
growth [18]: 95.3%

COC(=O)c1ccc2c(c1)nc(-c1ccc(O)c(OC)c1)n2-c1cc(C(C)(C)C)[nH]n1
growth [1]: 93.3%
growth [2]: 106%
growth [3]: 103%
growth [4]: 128%
growth [5]: 96.3%
growth [6]: 78.7%
growth [7]: 87.9%
growth [8]: 97.7%
growth [9]: 120%
growth [10]: 118%
growth [11]: 90.6%
growth [12]: 114%
growth [13]: 97.7%
growth [14]: 131%
growth [15]: 104%
growth [16]: 105%
growth [17]: 101%
growth [18]: 95.7%
growth [19]: 115%

COc1cccc(C2C(C#N)=C(N)Oc3cc(OC)ccc32)c1 (stereo unspecified)
growth [1]: 16.2%
growth [2]: 72.6%
growth [3]: 32.6%
growth [4]: 24.6%
growth [5]: 7.42% (active)
growth [6]: -38.4% (active)
growth [7]: 15.6%
growth [8]: 29.9%
growth [9]: -73.4% (active)
growth [10]: -15.2% (active)
growth [11]: -4.51% (active)
growth [12]: 36.6%
growth [13]: -15.4% (active)
growth [14]: 26.9%
growth [15]: 18.3%
growth [16]: -13.3% (active)
growth [17]: 59.2%
growth [18]: 12.6%

Cn1c(=O)c2c(nc(Br)n2CCC(=O)Nc2ccc(F)cc2)n(C)c1=O
growth [1]: 101%
growth [2]: 101%
growth [3]: 106%
growth [4]: 92.4%
growth [5]: 109%
growth [6]: 87.9%
growth [7]: 85.2%
growth [8]: 100%
growth [9]: 112%
growth [10]: 118%
growth [11]: 97.5%
growth [12]: 105%
growth [13]: 102%
growth [14]: 118%
growth [15]: 111%
growth [20]: 104%
growth [16]: 98.7%
growth [18]: 96.3%
growth [19]: 108%

S=c1[nH]nc2sc3ccccc3n12
growth [1]: 88%
growth [2]: 106%
growth [3]: 125%
growth [4]: 97.9%
growth [5]: 111%
growth [6]: 98.4%
growth [7]: 108%
growth [8]: 111%
growth [9]: 104%
growth [10]: 121%
growth [11]: 107%
growth [12]: 122%
growth [13]: 96.7%
growth [14]: 116%
growth [15]: 110%
growth [16]: 106%
growth [17]: 111%
growth [18]: 104%
growth [19]: 100%

CC[C@]1(O)CC2CN(CCc3c([nH]c4ccccc34)[C@@](C(=O)OC)(c3cc4c(cc3OC)N(C)[C@H]3[C@@](O)(C(=O)OC)[C@H](OC(C)=O)[C@]5(CC)C=CCN6CC[C@]43[C@@H]65)C2)C1 (stereo partly specified)
growth [1]: 16.1%
growth [2]: 48.9%
growth [3]: 54.4%
growth [4]: 31.7%
growth [5]: 2.54% (active)
growth [6]: -17.9% (active)
growth [7]: 17.2%
growth [8]: 13.8%
growth [9]: -50.7% (active)
growth [10]: -39.8% (active)
growth [11]: 7.74% (active)
growth [12]: 38.4%
growth [13]: 5.18% (active)
growth [14]: 25.9%
growth [15]: 4.83% (active)
growth [20]: 12.2%
growth [17]: 61.9%
growth [18]: -15.6% (active)

Cc1cc(NC(=O)c2ccc(N)cc2)ccc1N=Nc1ccc2c(O)c(N=Nc3ccc(Cl)c(S(=O)(=O)O)c3)c(S(=O)(=O)O)cc2c1
growth [1]: 69.9%
growth [2]: 81.9%
growth [3]: 62.5%
growth [4]: 64.2%
growth [5]: 49.7%
growth [6]: 78.6%
growth [7]: 60.5%
growth [8]: 110%
growth [9]: 117%
growth [10]: 111%
growth [11]: 62.4%
growth [12]: 105%
growth [13]: 109%
growth [14]: 68.6%
growth [15]: 89.9%
growth [16]: 87.3%
growth [17]: 87.5%
growth [18]: 92.5%
growth [19]: 83.6%

CCC(=O)Nc1ccccc1C#C/C=C\C#Cc1ccccc1C(F)(F)F
growth [1]: 57.3%
growth [2]: 52.5%
growth [3]: 37.4%
growth [4]: 54.5%
growth [5]: 10.2%
growth [6]: 68.2%
growth [7]: 64.2%
growth [8]: 50.5%
growth [9]: 59.4%
growth [10]: 40%
growth [11]: 43.4%
growth [12]: 54.4%
growth [13]: 55.6%
growth [14]: 42.8%
growth [15]: 67.8%
growth [20]: 28.8%
growth [16]: 55%
growth [18]: 40.5%
growth [19]: 56.3%

O=C(Nc1cccc(C(F)(F)F)c1)Nc1ccc(OCc2nnc(-c3ccc(Cl)cc3)o2)c(F)c1
growth [1]: 68%
growth [2]: 94.9%
growth [3]: 86.5%
growth [4]: 50.8%
growth [5]: 63.9%
growth [6]: 64%
growth [7]: 50%
growth [8]: 84.2%
growth [9]: 66.5%
growth [10]: 88.1%
growth [11]: 61%
growth [12]: 55.7%
growth [13]: 58.8%
growth [14]: 58.2%
growth [15]: 83.3%
growth [16]: 82.2%
growth [17]: 62.8%
growth [18]: 73.5%
growth [19]: 42.9%

CSc1ccc2c(c1)N(CCC1CCCCN1C)c1ccccc1S2 (stereo unspecified)
growth [1]: 83.9%
growth [2]: 107%
growth [3]: 64%
growth [4]: 68.8%
growth [5]: 46.8%
growth [6]: 56.3%
growth [7]: 63.9%
growth [8]: 43.9%
growth [9]: 18.9%
growth [10]: 68.7%
growth [11]: 1.49% (active)
growth [12]: 72.8%
growth [13]: 46.3%
growth [14]: 26.7%
growth [15]: 54.5%
growth [20]: 58.4%
growth [17]: 32.8%
growth [18]: -57.9% (active)
growth [19]: 43.4%
